The nature of assay [1]: Nuclear factor erythroid 2-related factor 2/antioxidant responsive element (Nrf2/ARE) small molecule agonists: qHTS cell viability counter screen in human keratinocytes (AID 1919968; active = well fitted curve in the direction sought with a large enough effect in the repeat runs; an effect the other way counts as inactive or inconclusive; also: nearly all actives have a fitted effect of over 55% in size; also: potency is read from the fitted curve at half-maximal effect). In short, it runs like this: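 CellTiter-Fluor fluorescence, read 1 h after reagent, gave viability in the same wells as the ARE-luciferase assay. KeratinoSens cells (1,500/well) had 23 h compound exposure at 37 C/5% CO2 following 5 h plating.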

Assay [2] in a line: Nuclear factor erythroid 2-related factor 2/antioxidant responsive element (Nrf2/ARE) small molecule agonists: luciferase reporter gene qHTS assay in human keratinocytes (AID 1919969; also: nearly all actives have a fitted effect of over 35% in size; also: potency is read from the fitted curve at half-maximal effect). (In general: In a reporter assay the amount or activity of a reporter protein is the signal.)
Assay [3] deals with KiSS-1 receptor (Homo sapiens) (UniProt Q969F8). The assay can be described thus: Human kisspeptin (KISS1R) small molecule agonists, calcium flux assay in KISS1R-HEK293 cells (AID 1920064; active = well fitted curve in the direction sought with a large enough effect in the repeat runs; an effect the other way counts as inactive or inconclusive). In short, it runs like this: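 Agonist mode: intracellular calcium rise tracked at 1 s intervals over 3 min (480/540 nm) immediately after compound addition to dye-loaded KISS1R-HEK293 stable cells. Each compound tested at 15 concentrations in triplicate.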

A short description of assay [4]: G protein-coupled receptor (GPCR) small molecule agonists, calcium flux assay: HEK293 wild type cell line counter screen (AID 1920065). The procedure, abridged: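 Calcium flux counter screen: compound added in agonist mode at 15 concentrations in triplicate to dye-loaded parental HEK293 cells. Fluorescence (480/540) read kinetically for 3 min; ATP served as positive control.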
(Calcium flux is commonly read through the fluorescence of an indicator in the cells.)

A short description of assay [5]: p53 small molecule agonists, cell-based qHTS assay with human liver microsomes: qHTS cell viability counter screen (AID 1963579). Also: nearly all actives have a fitted effect of over 45% in size. Also: potency is read from the fitted curve at half-maximal effect. In short, it runs like this: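 Cells carrying the p53 response-element beta-lactamase reporter are treated for 16 h at 37 C with test compounds in the presence of human liver microsomes and NADPH (both 0.5 mg/mL final); ATP-based CellTiter-Glo luminescence then reports viability.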
Background: In qHTS, concentration-response curves come from the screen itself.

A short description of assay [6]: p53 small molecule agonists, cell-based qHTS assay with rat liver microsomes: qHTS cell viability counter screen (AID 1963580). Also: nearly all actives have a fitted effect of over 45% in size. Also: potency is read from the fitted curve at half-maximal effect. The procedure, abridged:
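Rat liver microsome (0.5 mg/mL final) and NADPH (0.5 mg/mL final) co-incubation with compounds for 16 h at 37 C on HCT-116 p53RE-bla cells; cytotoxicity taken from intracellular ATP luminescence.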

Assay [7] can be described thus: p53 small molecule agonists, cell-based qHTS assay: qHTS cell viability counter screen (AID 1963581). Also: nearly all actives have a fitted effect of over 45% in size. Also: potency is read from the fitted curve at half-maximal effect. The procedure, abridged:
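Counter screen read by CellTiter-Glo luminescence (ATP content, 30 min at room temperature), run in the same wells as the beta-lactamase reporter read. HCT-116 p53RE-bla cells saw compounds for 16 h at 37 C.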

In assay [8] the target is 5-hydroxytryptamine receptor 2A (Homo sapiens) (UniProt P28223). Description: 5-hydroxytryptamine receptor 2A (HTR2A) small molecule antagonists, cell-based qHTS assay (AID 1963586). Also: nearly all actives have a fitted effect of over 45% in size. The procedure, abridged: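 CHO cells stably expressing human HTR2A were plated for 18 h at 37 C, then loaded with calcium dye for 1 h. Compounds were preincubated 5 min at room temperature before DOI (4 nM solution) was added. Kinetic fluorescence was read for 3 min.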

Assay [9] shares this target. Description: 5-hydroxytryptamine receptor 2A (HTR2A) small molecule agonists, cell-based qHTS assay (AID 1963587). Also: nearly all actives have a fitted effect of over 30% in size. Also: potency is read from the fitted curve at half-maximal effect. In short, it runs like this: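 Kinetic calcium-flux fluorescence (2 min, 1 sec intervals) after compound addition in agonist mode. HTR2A-CHO cells were cultured 18 h, then dye-loaded 1 h at 37 C.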
Assay [10] deals with Muscarinic acetylcholine receptor M1 (Homo sapiens) (UniProt P11229). The assay can be described thus: Cholinergic receptor muscarinic 1 (CHRM1) small molecule antagonists, cell-based qHTS assay (AID 1963588). Also: nearly all actives have a fitted effect of over 40% in size. In short, it runs like this:
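Compounds were tested at 15 concentrations in three independent runs. Dye-loaded CHRM1-CHO cells were exposed 5 min at room temperature before stimulation by acetylcholine added at 50nM. Intracellular calcium was read kinetically on FDSS for 3 min.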

For assay [11] the target is unchanged. Description: Cholinergic receptor muscarinic 1 (CHRM1) small molecule agonists, cell-based qHTS assay (AID 1963589). Also: nearly all actives have a fitted effect of over 35% in size. The procedure, abridged:
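Agonist-mode calcium-flux screen: compounds at 15 concentrations, three independent runs, were pin-transferred onto dye-loaded human CHRM1-CHO cells. Fluorescence was then recorded kinetically every second over minutes.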

Assay [12] is described as follows: cAMP Responsive Elements (CRE) small molecule agonists, cell-based qHTS assay (AID 1963590). The procedure, abridged: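 Agonist mode: compound added to CRE-bla HEK 293T cells (2,000/well, 18 h after plating) for 3 h at 37 C/5% CO2. Reporter activity detected via FRET beta-lactamase substrate, 2 h room-temperature loading.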
The nature of assay [13]: cAMP Responsive Elements (CRE) small molecule antagonists, cell-based qHTS assay (AID 1963591; active = well fitted inhibition curve with a large enough effect in the signal ratio in the repeat runs, not every such curve was filed as active; the % refers to the signal ratio). The procedure, abridged: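 Antagonist mode: compounds are added alongside the adenylyl cyclase activator NKH477 (0.25 uM final) to CRE-bla HEK293T cells for 3 h. LiveBLAzer FRET substrate, 2 h at room temperature, reports bla expression.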
The target of assay [14] is Beta-2 adrenergic receptor (Homo sapiens) (UniProt P07550). Description: Adrenergic beta2 receptor (ADRB2) small molecule antagonists, cell-based qHTS assay (AID 1963592). Also: series mostly up to about 92 µM; nearly all actives have a fitted effect of over 50% in size. In short, it runs like this:
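Assay format: CHO-ADRB2 cells, 18-20hr seeding at 37C/5% CO2, then compound plus 1nM isoproterenol agonist mix for 0.5hr RT. Homogeneous time-resolved fluorescence cAMP detection after 1hr, expressed as 665/615 nm ratio.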

Assay [15] concerns the target D(2) dopamine receptor (Homo sapiens) (UniProt P14416). The assay can be described thus: Dopamine D2 receptor (DRD2) small molecule agonists, cell-based qHTS assay (AID 1963594). Also: nearly all actives have a fitted effect of over 35% in size. The procedure, abridged: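 cAMP accumulation in DRD2-HEK293 cells measured by HTRF after 1 h detection; compounds added 10 min before NKH477 (200nM […]) forskolin-analogue stimulation, 30 min at room temperature, with Ro20-1724 present at 0.1 mM final.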

For assay [16] the target is unchanged. The assay can be described thus: Dopamine D2 receptor (DRD2) small molecule antagonists, cell-based qHTS assay (AID 1963595; active = well fitted inhibition curve with a large enough effect in the signal ratio in the repeat runs, with a control signal flat; the % refers to the signal ratio; also: potency is read from the fitted curve at half-maximal effect). In short, it runs like this:
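HEK293 cells stably expressing DRD2, preincubated with 0.1 mM Ro20-1724 and compounds 10 min, were stimulated with 200 nM NKH477 plus 12 nM quinpirole for 30 min at room temperature; cAMP measured by HTRF (665/620 nm).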

A short description of assay [17]: p53 small molecule agonists, cell-based qHTS assay with rat liver microsomes (AID 1963578). The procedure, abridged:
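Read-out is beta-lactamase reporter fluorescence (LiveBLAzer, 2 h, room temperature, dark) in p53RE-bla cells treated 16 h at 37 C with compound, rat liver microsomes and NADPH, both 0.5 mg/mL final.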

Assay [18] can be described thus: p53 small molecule agonists, cell-based qHTS assay (AID 1963582; active = well fitted activation curve with a large enough effect in the signal ratio in the repeat runs, not every such curve was filed as active; the % refers to the signal ratio). In short, it runs like this: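 Read-out is beta-lactamase FRET fluorescence after 2 h at room temperature with LiveBLAzer B/G substrate. p53 response element-bla cells were treated 16 h at 37 C with compounds in DMSO, added 5 h after seeding.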
In assay [19] the target is Beta-2 adrenergic receptor (Homo sapiens) (UniProt P07550). Description: Adrenergic beta2 receptor (ADRB2) small molecule agonists, cell-based qHTS assay (AID 1963593).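 Also: CHO cells stably overexpressing human ADRB2.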 In short, it runs like this:
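CHO cells stably over-expressing ADRB2 were plated overnight at 37C, then dosed with compounds plus a stimulation mix containing 100uM IBMX and 25uM Ro-20-1724 for 0.5hr at room temperature. cAMP was measured by HTRF competition, 1hr.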

A short description of assay [20]: p53 small molecule agonists, cell-based qHTS assay with human liver microsomes (AID 1963577). The procedure, abridged: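 Compounds act here after metabolic activation: human liver microsomes and NADPH, both at 0.5 mg/mL final, were co-added to p53RE-bla cells. Incubation ran 16 h at 37 C, followed by LiveBLAzer detection.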

The structures appear in SMILES notation. Unmarked numbers belong to inactive results. Records with an inconclusive call do not appear. The source made the active and inactive calls. Unless noted, calls follow the shape of the full dose curve.
% is scaled to controls: 0 for no effect and ±100 for the full control effect.

Sequence of KiSS-1 receptor (Homo sapiens) (Q969F8 whole entry, looked up): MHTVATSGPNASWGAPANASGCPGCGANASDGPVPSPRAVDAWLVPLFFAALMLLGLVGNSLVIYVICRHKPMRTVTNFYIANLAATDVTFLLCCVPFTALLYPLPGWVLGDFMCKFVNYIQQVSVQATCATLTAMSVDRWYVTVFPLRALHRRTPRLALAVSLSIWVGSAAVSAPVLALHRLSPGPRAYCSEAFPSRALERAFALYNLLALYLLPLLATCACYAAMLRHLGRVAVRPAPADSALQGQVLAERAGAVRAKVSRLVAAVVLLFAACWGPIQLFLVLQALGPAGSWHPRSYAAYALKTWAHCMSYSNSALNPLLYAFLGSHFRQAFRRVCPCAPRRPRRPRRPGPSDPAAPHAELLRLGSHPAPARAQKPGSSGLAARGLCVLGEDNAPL
Sequence of Beta-2 adrenergic receptor (Homo sapiens) (P07550 whole entry, looked up): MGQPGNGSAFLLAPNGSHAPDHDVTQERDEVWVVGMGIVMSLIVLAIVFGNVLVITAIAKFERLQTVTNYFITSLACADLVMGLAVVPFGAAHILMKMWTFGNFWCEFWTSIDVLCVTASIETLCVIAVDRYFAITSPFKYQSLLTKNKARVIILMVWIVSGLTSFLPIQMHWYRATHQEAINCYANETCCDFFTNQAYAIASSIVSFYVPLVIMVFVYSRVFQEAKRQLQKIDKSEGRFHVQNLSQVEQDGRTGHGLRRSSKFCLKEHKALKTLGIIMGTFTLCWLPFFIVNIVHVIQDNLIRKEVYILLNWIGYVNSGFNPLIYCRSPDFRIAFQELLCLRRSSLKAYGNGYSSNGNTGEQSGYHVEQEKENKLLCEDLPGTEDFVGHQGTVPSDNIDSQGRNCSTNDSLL
Sequence of D(2) dopamine receptor (Homo sapiens) (P14416 whole entry, looked up): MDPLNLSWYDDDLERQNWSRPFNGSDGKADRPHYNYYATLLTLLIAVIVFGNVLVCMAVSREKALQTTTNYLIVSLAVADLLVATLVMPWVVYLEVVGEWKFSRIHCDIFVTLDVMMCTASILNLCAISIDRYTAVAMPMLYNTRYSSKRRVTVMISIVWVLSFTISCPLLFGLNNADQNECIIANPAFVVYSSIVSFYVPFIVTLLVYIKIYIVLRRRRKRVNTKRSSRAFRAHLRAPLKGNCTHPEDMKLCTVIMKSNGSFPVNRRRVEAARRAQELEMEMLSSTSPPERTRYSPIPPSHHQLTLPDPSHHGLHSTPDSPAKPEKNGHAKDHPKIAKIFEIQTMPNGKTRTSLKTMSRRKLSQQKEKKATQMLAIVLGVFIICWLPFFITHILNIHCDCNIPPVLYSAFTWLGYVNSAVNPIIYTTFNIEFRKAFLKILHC
Sequence of Muscarinic acetylcholine receptor M1 (Homo sapiens) (P11229 whole entry, looked up): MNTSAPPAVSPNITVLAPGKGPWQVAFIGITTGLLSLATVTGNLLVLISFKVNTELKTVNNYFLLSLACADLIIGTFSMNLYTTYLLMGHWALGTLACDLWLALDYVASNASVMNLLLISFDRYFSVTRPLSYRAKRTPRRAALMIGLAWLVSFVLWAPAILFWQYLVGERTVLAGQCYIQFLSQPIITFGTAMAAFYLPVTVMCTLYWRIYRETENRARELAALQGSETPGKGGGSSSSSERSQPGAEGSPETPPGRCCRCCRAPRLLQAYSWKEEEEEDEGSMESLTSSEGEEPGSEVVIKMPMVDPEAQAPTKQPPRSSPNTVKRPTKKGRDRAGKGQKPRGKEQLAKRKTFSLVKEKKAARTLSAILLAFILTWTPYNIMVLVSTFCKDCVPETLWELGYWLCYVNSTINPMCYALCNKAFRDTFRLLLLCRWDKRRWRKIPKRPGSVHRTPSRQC
Sequence of 5-hydroxytryptamine receptor 2A (Homo sapiens) (P28223 whole entry, looked up): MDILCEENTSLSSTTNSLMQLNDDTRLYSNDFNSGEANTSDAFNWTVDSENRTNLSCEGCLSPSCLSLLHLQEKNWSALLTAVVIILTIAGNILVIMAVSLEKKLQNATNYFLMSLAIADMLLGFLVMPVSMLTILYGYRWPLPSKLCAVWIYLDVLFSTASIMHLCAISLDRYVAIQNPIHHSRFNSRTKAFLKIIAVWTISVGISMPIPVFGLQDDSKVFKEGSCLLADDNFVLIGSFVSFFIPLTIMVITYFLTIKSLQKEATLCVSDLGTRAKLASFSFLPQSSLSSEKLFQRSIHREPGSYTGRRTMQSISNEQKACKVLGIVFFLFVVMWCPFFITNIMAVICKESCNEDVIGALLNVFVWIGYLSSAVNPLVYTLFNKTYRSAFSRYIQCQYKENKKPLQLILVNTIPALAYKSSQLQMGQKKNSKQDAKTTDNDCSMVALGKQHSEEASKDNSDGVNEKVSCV

As for `NC(N)=NCCC[C@H](N)C(=O)O`, the activity change, negative = cytotoxicity in assay [1] was -4.64% [at 8.39 µM]; in [5] it was -0.294% [at 5.99 µM]; in assay [6], 1.88% [at 5.99 µM]; in [7], -8.01% [at 5.99 µM]. Also, in [2], the activity, positive = activation is -5.37% [at 8.39 µM]. Also, the activation is -0.0198% [at 6.97 µM] in [3]; 2.23% [at 5.23 µM] in [4]; 2.81% [at 7.02 µM] in [9]; -0.347% [at 6.97 µM] in assay [11]; 4.27% [at 8.39 µM] in assay [12]; -13.5% [at 8.39 µM] in assay [15]. For the same molecule, the activity, negative = inhibition in assay [8] was 19.6% [at 5.62 µM]; in assay [10] it was -1.41% [at 5.58 µM]. For the same molecule, the activity change, negative = inhibition in assay [13] is -3.28% [at 8.39 µM]; in [14], 0.0181% [at 8.39 µM]; in [16], 5.33% [at 8.38 µM].
As for `CC1(C)CCC(C)(C)c2cc(C(=O)Nc3ccc(C(=O)O)cc3)ccc21`, the Potency result in assay [1], in assay [2], in assay [3], in assay [4], in assay [17] and in assay [11] was “inactive” each time. Besides, the Potency entry in [14], in [15] and in assay [16] was “inactive” throughout.
Take `CCCCC(CC)COC(=O)CCCCC(=O)OCc1ccccc1` (configuration not stated): the Potency entry in assay [1], in [2], in assay [3], in assay [4], in [17] and in [5] was “inactive” each time. Further, the Potency result in [6], in assay [18], in assay [8], in assay [9], in assay [10] and in [11] was “inactive” in each case. Further, the Potency result in [12], in assay [13], in [14], in [19], in assay [15] and in assay [16] was “inactive” in each case.
Take `CCCCCCCCCCCCCCCCCC[N+](C)(C)C`: the Potency is 61.3 µM (active) in [1], 40.9 µM (active) in [5], 16.3 µM (active) in assay [7] and 34.8 µM (active) in assay [9]. In addition, the Potency result in assay [2], in assay [3], in assay [4], in [20], in [17] and in assay [8] was “inactive” in each case. Moreover, the Potency entry in assay [11], in assay [15] and in assay [16] was “inactive” in each case.
Turning to `CCCCCCCCn1sc(Cl)c(Cl)c1=O`, the Potency in [1] is 13.7 µM (active); in [2], 4.86 µM (active); in assay [5], 36.3 µM (active); in assay [6] it was 36.3 µM (active); in assay [9], 43.6 µM (active); in assay [16], 27.3 µM (active). The Potency result in assay [3], in [4], in assay [20], in [17], in assay [10] and in assay [11] was “inactive” throughout. Further, the Potency entry in assay [14] and in assay [15] was “inactive” each time.
For `CN1CCN2c3ccccc3Cc3ccccc3C2C1` (configuration not stated), the Potency entry in [1], in [2], in assay [3], in assay [4], in assay [20] and in assay [17] was “inactive” each time. Further, the Potency entry in [6], in assay [18], in assay [12], in [13], in assay [14] and in assay [15] was “inactive” throughout. Besides, in assay [16], the Potency entry was “inactive”.
Take `CC(=O)Oc1cccc(C)c1`: the Potency result in assay [1], in assay [2], in [3], in assay [4], in [17] and in assay [6] was “inactive” each time. In addition, the Potency entry in assay [7], in assay [18], in [9], in assay [10], in assay [11] and in assay [13] was “inactive” in each case. In addition, the Potency result in assay [14], in assay [19], in assay [15] and in assay [16] was “inactive” throughout.
`CC(C)c1ccc(O)c(C(C)C)c1`: the Potency entry in assay [1], in [3], in assay [4], in assay [20], in assay [17] and in [6] was “inactive” in each case. The Potency result in [7], in [10], in [11], in assay [15] and in [16] was “inactive” in each case. Also, the Potency was 68.6 µM (active) in [2] and 54.9 µM (active) in assay [9].

(Values after PubChem BioAssay (Tox21).)
